# Measured values: publication PMC7862700, “An all-to-all approach to the identification of sequence-specific readers for epigenetic DNA modifications on cytosine”
# Legend:
# Assay in all cases: DAPPL (digital affinity profiling via proximity ligation, sequencing); 10 mM Tris-HCl pH 7.5, 50 mM NaCl, 1 mM DTT, 4% glycerol, room temperature, 30 min; GST-TFs on glutathione beads, 16-mer random dsDNA library, 0.1% formaldehyde crosslink after washing; high values mean tight binding
# Details in all cases: protein: recombinant; tags: N-terminal GST; dsDNA, one strand shown
# FLI1 = biological target: T1, FLI1 (Homo sapiens, UniProt Q01543 1-452)
# T1 sequence: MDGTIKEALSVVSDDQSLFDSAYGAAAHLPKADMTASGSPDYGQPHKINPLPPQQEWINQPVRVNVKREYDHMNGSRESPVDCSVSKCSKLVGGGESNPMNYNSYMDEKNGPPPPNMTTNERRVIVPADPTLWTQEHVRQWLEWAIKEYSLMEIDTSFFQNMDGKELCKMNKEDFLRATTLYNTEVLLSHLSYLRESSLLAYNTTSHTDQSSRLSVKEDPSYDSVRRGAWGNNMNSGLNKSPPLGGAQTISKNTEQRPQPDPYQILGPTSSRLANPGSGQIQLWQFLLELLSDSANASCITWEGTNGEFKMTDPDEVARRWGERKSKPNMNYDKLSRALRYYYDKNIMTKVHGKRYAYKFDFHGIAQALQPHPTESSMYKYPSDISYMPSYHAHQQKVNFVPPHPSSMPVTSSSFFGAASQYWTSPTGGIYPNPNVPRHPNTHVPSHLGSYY
# In short: (§1)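 GST fusions of human transcription factors were expressed in yeast and captured with glutathione beads. Once given DNA barcodes and pooled alongside a tag-only sample, they were incubated for 30 min at room temperature with 200 nmole of a random double-stranded 16-mer DNA library in Tris/NaCl/DTT/glycerol buffer, then washed, crosslinked (0.1% formaldehyde), proximity-ligated, PCR-amplified and sequenced on an Illumina NextSeq500. The binding signal of each hexamer is its read frequency for a factor divided by its frequency for the tag-only sample.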
# ELK1 = biological target: T2, ELK1 (Homo sapiens, UniProt P19419 1-428)
# T2 sequence: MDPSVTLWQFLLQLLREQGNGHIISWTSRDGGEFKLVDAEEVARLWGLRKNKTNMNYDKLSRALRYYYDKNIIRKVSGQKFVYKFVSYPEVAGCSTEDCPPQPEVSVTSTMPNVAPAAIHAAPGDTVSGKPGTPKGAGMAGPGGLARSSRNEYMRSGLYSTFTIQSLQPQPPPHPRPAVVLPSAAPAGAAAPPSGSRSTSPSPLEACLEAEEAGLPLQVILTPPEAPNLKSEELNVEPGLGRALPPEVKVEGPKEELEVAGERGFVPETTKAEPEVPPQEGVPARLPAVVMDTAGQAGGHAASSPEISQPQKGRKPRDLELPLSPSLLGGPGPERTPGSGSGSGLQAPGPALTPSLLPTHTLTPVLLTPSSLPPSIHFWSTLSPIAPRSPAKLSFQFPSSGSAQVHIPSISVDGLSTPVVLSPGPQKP
# In short: as §1
# GABPA = biological target: T3, GABPA (Homo sapiens, UniProt Q06546 1-454)
# T3 sequence: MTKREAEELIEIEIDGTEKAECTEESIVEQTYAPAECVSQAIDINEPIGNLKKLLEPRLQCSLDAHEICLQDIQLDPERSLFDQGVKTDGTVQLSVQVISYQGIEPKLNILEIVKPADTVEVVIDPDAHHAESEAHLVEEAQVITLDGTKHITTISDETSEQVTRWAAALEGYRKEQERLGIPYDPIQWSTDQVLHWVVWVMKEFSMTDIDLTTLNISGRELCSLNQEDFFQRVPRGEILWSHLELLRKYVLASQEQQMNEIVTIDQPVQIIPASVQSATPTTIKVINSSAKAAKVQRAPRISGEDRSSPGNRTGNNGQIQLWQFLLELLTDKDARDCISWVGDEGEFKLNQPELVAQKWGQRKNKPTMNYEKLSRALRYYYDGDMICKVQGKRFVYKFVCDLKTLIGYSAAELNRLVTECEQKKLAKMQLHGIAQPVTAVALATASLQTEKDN
# In short: as §1
# ERG = biological target: T4, ERG (Homo sapiens, UniProt P11308 1-479)
# T4 sequence: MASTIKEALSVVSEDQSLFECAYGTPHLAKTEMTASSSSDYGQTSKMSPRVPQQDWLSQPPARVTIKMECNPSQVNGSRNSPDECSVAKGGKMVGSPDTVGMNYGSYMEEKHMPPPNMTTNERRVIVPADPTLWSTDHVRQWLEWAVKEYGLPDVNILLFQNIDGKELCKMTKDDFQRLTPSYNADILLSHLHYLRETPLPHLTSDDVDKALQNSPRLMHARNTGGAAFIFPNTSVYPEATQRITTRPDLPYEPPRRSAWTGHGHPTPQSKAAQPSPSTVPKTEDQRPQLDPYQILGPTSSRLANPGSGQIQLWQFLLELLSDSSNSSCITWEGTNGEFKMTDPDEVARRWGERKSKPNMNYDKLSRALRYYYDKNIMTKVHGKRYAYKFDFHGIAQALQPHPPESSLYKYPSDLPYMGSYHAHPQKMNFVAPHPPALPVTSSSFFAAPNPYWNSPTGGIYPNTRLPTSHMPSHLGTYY
# In short: as §1
# ELF1 = ELF1 (Homo sapiens, UniProt P32519 1-619)
# Chain of ELF1 (P32519 whole entry): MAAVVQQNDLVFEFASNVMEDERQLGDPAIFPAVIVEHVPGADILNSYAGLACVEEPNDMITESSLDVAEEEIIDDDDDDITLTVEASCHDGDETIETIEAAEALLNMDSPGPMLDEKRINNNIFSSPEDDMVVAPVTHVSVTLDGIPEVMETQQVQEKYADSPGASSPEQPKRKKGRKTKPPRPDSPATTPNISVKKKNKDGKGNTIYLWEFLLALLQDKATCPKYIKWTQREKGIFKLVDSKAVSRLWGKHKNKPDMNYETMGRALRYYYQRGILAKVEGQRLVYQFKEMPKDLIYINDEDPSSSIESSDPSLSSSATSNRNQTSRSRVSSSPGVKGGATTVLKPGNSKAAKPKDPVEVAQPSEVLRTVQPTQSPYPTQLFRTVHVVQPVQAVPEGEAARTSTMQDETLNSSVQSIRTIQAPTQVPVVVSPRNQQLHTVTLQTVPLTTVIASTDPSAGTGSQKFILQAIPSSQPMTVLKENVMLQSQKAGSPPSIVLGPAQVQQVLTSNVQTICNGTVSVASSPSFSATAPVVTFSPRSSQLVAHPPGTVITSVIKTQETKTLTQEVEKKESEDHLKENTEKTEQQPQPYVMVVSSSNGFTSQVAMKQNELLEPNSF
# In short: as §1
# EHF = biological target: T5, EHF (Homo sapiens, UniProt Q9NZC4 1-300)
# T5 sequence: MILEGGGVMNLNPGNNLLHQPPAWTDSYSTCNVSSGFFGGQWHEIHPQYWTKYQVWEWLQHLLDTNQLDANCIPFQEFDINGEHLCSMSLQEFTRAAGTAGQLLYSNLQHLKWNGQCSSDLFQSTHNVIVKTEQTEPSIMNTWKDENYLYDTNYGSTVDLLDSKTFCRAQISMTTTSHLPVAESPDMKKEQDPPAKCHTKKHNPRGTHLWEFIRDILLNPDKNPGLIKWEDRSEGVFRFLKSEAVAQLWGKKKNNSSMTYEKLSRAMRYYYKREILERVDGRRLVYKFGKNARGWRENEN
# In short: as §1
# SPI1 = SPI1 (Homo sapiens, UniProt P17947 1-270)
# In short: as §1
# SPIB = SPIB (Homo sapiens, UniProt Q01892 1-262)
# Chain of SPIB (Q01892 whole entry): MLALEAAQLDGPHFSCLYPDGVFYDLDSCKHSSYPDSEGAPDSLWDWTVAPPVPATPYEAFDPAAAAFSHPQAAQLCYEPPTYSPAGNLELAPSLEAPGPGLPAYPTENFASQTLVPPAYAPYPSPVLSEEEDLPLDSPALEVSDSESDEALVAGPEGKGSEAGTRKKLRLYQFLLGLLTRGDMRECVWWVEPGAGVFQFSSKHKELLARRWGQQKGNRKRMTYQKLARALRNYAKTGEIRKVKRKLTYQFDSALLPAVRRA
# In short: as §1
# ELK3 = biological target: T6, ELK3 (Homo sapiens, UniProt P41970 1-407)
# T6 sequence: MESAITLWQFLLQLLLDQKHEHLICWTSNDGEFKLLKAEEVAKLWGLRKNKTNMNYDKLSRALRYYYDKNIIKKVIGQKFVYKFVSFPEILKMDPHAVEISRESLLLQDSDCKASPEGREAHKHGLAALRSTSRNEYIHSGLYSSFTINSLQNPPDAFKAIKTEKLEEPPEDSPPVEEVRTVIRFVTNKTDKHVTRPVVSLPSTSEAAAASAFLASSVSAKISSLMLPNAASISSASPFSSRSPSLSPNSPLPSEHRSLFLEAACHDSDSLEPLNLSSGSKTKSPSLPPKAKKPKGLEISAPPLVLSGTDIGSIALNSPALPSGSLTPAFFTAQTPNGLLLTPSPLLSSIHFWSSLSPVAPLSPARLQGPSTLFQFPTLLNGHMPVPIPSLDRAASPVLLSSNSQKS
# In short: as §1
sequence,measurement,setting,value
TCTGGG,binding signal,FLI1,"1.1 fold enrichment (6-mer frequency, TF over GST control)"
same,binding signal,ELK1,"1.06 fold enrichment (6-mer frequency, TF over GST control)"
same,binding signal,GABPA,"1.06 fold enrichment (6-mer frequency, TF over GST control)"
same,binding signal,ERG,"1.04 fold enrichment (6-mer frequency, TF over GST control)"
same,binding signal,ELF1,"1.18 fold enrichment (6-mer frequency, TF over GST control)"
same,binding signal,EHF,"1.09 fold enrichment (6-mer frequency, TF over GST control)"
same,binding signal,SPI1,"1.12 fold enrichment (6-mer frequency, TF over GST control)"
same,binding signal,SPIB,"1.02 fold enrichment (6-mer frequency, TF over GST control)"
same,binding signal,ELK3,"1.28 fold enrichment (6-mer frequency, TF over GST control)"
